GPR151 ag: activates the human receptor GPR151; 650,000 tested, 1% active; Q8TDV0; AID 1508602; activation, % at 11.2 µM; PathHunter beta-arrestin GPR151 cells, luminescence; in the data active means activation above about 4.9%;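 further: 0% = median of compound wells and 100% = cells with positive control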
MITF primary: human MITF inhibition, primary screen | O75030 | AlphaScreen MITF homodimerization, bead proximity signal | 650,000 tested, 0.91% active | inhibition, % at 2.6 µM; in the data active means inhibition above about 50%;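 further: 0% = vehicle wells with protein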
Target sequence (O75030 whole entry, looked up): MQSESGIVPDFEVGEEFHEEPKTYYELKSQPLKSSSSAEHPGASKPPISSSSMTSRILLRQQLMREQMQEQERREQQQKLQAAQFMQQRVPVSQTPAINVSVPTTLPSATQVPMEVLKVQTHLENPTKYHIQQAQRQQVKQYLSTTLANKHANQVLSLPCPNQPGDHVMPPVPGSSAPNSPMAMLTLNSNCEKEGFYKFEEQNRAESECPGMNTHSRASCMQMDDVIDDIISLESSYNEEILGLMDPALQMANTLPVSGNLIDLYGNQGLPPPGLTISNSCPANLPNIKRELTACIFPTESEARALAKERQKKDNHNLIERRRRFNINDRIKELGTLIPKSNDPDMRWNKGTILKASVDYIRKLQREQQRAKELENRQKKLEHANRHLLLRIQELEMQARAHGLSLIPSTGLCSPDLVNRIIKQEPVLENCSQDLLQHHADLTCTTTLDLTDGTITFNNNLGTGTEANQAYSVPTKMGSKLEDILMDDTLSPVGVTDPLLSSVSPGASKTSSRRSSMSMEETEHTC
FBW7 act: activators of human E3 ligase FBW7; normalized activity (activation), % at 26.1 µM; AID 1259310; AlphaScreen FBW7–phospho-cyclin E peptide binding, activator screen; 650,000 tested, 0.13% active; Q969H0; in the data active means normalized activity above about 1.9%;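 further: purified mutant Fbw7 with reduced substrate affinity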
TEAD-YAP inh: TEAD-YAP interaction inhibition | HEK-TIYL cells, TEAD-Gal4/YAP UAS-luciferase luminescence | inhibition, % at 9.12 µM | 640,000 tested, 1.4% active; in the data active means inhibition above about 32%;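 further: 0% = median of test compound wells and 100% = reference inhibitor wells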
* = called active by the depositor. A selection: hits, their analogues and other compounds. The true share with any hit is near 3.5%.

How did COC(=O)Nc1cccc(NC(=O)OC)c1 do in these assays?
GPR151 ag: 1; MITF primary: 13; FBW7 act: 0; TEAD-YAP inh: 5

How did CC(C)=CCCC1(C)C=Cc2c(O)c3c(c(CC=C(C)C)c2O1)OC12C(=CC4CC1C(C)(C)OC2(C/C=C(\C)C(N)=O)C4=O)C3=O (centres undefined) do in these assays?
GPR151 ag: 5; MITF primary: 17; FBW7 act: 0; TEAD-YAP inh: 38*

What do the screens show for `CC(C)N1CCN(Cc2ccc(Br)cc2)CC1`?
GPR151 ag: 1; MITF primary: 26; FBW7 act: 0; TEAD-YAP inh: -3

How did CCOC(=O)C1C2NC(=S)N(c3ccc(Cl)cc3)C1(C)Oc1ccc(OC)cc12 (centres undefined) do in these assays?
GPR151 ag: -1; MITF primary: 19; FBW7 act: 0; TEAD-YAP inh: 50*

Results for COc1ccc(N2C(=O)NC(=O)/C(=C\c3cccn3C)C2=O)cc1 ?
GPR151 ag: 0; MITF primary: 12; FBW7 act: 0; TEAD-YAP inh: 14

Results for CO[C@@H]1C(O)[C@H](O[C@H]2CC[C@@]3(C=O)[C@H](CC[C@@H]4[C@@H]3CC[C@]3(C)[C@@H](C5=CC(=O)OC5)CC[C@]43O)C2)OC(C)[C@@H]1O (some centres undefined) ?
GPR151 ag: -1; MITF primary: -4; FBW7 act: 0; TEAD-YAP inh: 101*

Results for COc1ccc(CCNC2CCC(C)CC2)cc1 (centres undefined) ?
GPR151 ag: 0; MITF primary: -4; FBW7 act: 0; TEAD-YAP inh: 8

Results for CCN1/C(=C/C=C/c2oc3ccc(-c4ccccc4)cc3[n+]2CC)Oc2ccc(-c3ccccc3)cc21 (tested in a mixture with another compound) ?
GPR151 ag: 1; MITF primary: -35; FBW7 act: 0; TEAD-YAP inh: 82*

How did O=C(c1ccccc1F)c1cc(Br)ccc1NC(=O)c1c(O)c2ccccc2[nH]c1=O do in these assays?
GPR151 ag: -1; MITF primary: 1; FBW7 act: 0; TEAD-YAP inh: -7

What do the screens show for `CC1(C)C(=O)C=C[C@@]2(C)C1=C(O)C(=O)[C@]1(C)C2CC[C@@]2(C)[C@H](c3ccoc3)C[C@H]3O[C@]321` (some centres undefined)?
GPR151 ag: 2; MITF primary: -11; FBW7 act: 0; TEAD-YAP inh: 65*

How did CC1=[N+](C)c2c(ccc3ccccc23)C1(C)C do in these assays?
GPR151 ag: 1; MITF primary: 26; FBW7 act: 0; TEAD-YAP inh: 60*

Results for COc1ccc(CN2CCN(CC(C)C)CC2CCO)cc1C (centres undefined) ?
GPR151 ag: -1; MITF primary: 10; FBW7 act: 0; TEAD-YAP inh: 7

How did Cc1cc(C)cc(N2C(=O)CC(=O)NC2=S)c1 do in these assays?
GPR151 ag: 0; MITF primary: 2; FBW7 act: 0; TEAD-YAP inh: 7

What do the screens show for `O=C(Nc1ccccc1)N1CNC(=N[N+](=O)[O-])NC1`?
GPR151 ag: 3; MITF primary: -3; FBW7 act: 0; TEAD-YAP inh: -4

What do the screens show for `CCn1nc(/C=C\c2ccccc2)nc2c(=O)n(C)c(=O)nc1-2`?
GPR151 ag: -6; MITF primary: 4; FBW7 act: 0; TEAD-YAP inh: 40*

What do the screens show for `COc1ccc(OC)c(C2=NCC(=O)Nc3c2oc2ccccc32)c1`?
GPR151 ag: 1; MITF primary: -4; FBW7 act: 0; TEAD-YAP inh: 52*

What do the screens show for `CCn1cnc2c(Nc3cccc(Cl)c3)nc(N[C@@H]3CCCC[C@@H]3N)nc21`?
GPR151 ag: 2; MITF primary: -4; FBW7 act: 0; TEAD-YAP inh: 46*

How did CCOC(=O)C1(C#N)CC2c3ccccc3C1c1ccccc12 (centres undefined) do in these assays?
GPR151 ag: 2; MITF primary: 15; FBW7 act: 2.0*; TEAD-YAP inh: 7

Results for CCOC(=O)C1C2NC(=S)N(c3ccc(Cl)cc3)C1(C)Oc1ccc(Br)cc12 (centres undefined) ?
GPR151 ag: 1; MITF primary: 19; FBW7 act: 0; TEAD-YAP inh: 54*

What do the screens show for `C[C@]12CC[C@H]3[C@@H](CC[C@]4(O)C[C@@H](O)CC[C@]34C=O)[C@@]1(O)CC[C@@H]2C1=CC(=O)OC1`?
GPR151 ag: 1; MITF primary: 18; FBW7 act: 0; TEAD-YAP inh: 101*

What do the screens show for `Cc1ccc(C2=NCC(=O)Nc3c2oc2ccccc32)cc1`?
GPR151 ag: 0; MITF primary: 7; FBW7 act: 0; TEAD-YAP inh: 15

Results for N#CC(C#N)=NNc1ccc(-c2ccccc2)cc1 ?
GPR151 ag: 1; MITF primary: 1; FBW7 act: 0; TEAD-YAP inh: 44*

Results for COc1ccc(N2CCN(Cc3ccc(N(C)C)cc3)CC2)cc1 ?
GPR151 ag: -1; MITF primary: 71*; FBW7 act: -1; TEAD-YAP inh: 2

What do the screens show for `NC(=O)C1CCN(/C=C2\C(=O)NC(=O)N(Cc3ccco3)C2=O)CC1`?
GPR151 ag: -1; MITF primary: 58*; FBW7 act: 0; TEAD-YAP inh: 12

Results for CC(C)[C@@H]1NC(=O)[C@H](C)OC(=O)[C@@H](C(C)C)NC(=O)[C@@H](C(C)C)OC(=O)[C@H](C(C)C)NC(=O)[C@H](C)OC(=O)[C@@H](C(C)C)NC(=O)[C@@H](C(C)C)OC(=O)[C@H](C(C)C)NC(=O)[C@H](C)OC(=O)[C@@H](C(C)C)NC(=O)[C@@H](C(C)C)OC1=O ?
GPR151 ag: 2; MITF primary: 2; FBW7 act: 0; TEAD-YAP inh: 96*

Results for COc1ccc(N2CCN(CCC#N)CC2)cc1 ?
GPR151 ag: 0; MITF primary: 57*; FBW7 act: 0; TEAD-YAP inh: 0

Results for O=C1NC(=O)N(Cc2ccco2)C(=O)/C1=C\c1ccco1 ?
GPR151 ag: -1; MITF primary: 31; FBW7 act: -1; TEAD-YAP inh: -3

How did Cc1ccc(N2C(=O)/C(=C\C=C\c3ccco3)C(=O)NC2=S)cc1 do in these assays?
GPR151 ag: -1; MITF primary: 59*; FBW7 act: 0; TEAD-YAP inh: -1

How did CC/C(=C\c1sc2ccc(OC)cc2[n+]1CC)SC (tested in a mixture with another compound) do in these assays?
GPR151 ag: 0; MITF primary: 10; FBW7 act: 0; TEAD-YAP inh: 4

Results for CN1CCN(Cc2ccc(F)cc2F)CC1 ?
GPR151 ag: 2; MITF primary: 41; FBW7 act: 0; TEAD-YAP inh: 2

What do the screens show for `O=c1c2ccccc2nc(/C=C/c2ccccc2)n1-c1cccc(F)c1`?
GPR151 ag: -1; MITF primary: -5; FBW7 act: 0; TEAD-YAP inh: 5

What do the screens show for `CN1C(=O)N(C)C(=O)C(Cc2cccc(F)c2)(Cc2cccc(F)c2)C1=O`?
GPR151 ag: -1; MITF primary: 1; FBW7 act: 0; TEAD-YAP inh: 4
